Results taken from PubChem BioAssay (NCI).
Values joined by “and” are separate entries in the source; they are usually repeats but may differ in a detail not shown here. Equal entries are not always repeated. This is part of a sample that, as a whole, favours compounds with a hit. Of some 83,000 tested, about 20% had one in any assay.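 Single-concentration screen, 48 h exposure, 96-well plates. Endpoint: percent growth. Below 10 = active.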 Active and inactive are the calls of the source.

The compounds below were run on TK-10 renal (assay: NCI-60 one-dose screen, 48 h (100 = growth as untreated, 0 = no growth, -100 = all killed)). Conditions: 10 µM.
Description: Growth inhibition of the TK-10 human tumor cell line is measured as a screen for anti-cancer activity. Cells are grown in 96 well plates and exposed to the test compound for 48 hours. Compounds are tested at a single concentration, which is 10^-5 M for most compounds. The reported endpoint is percent growth (GI% or GIPRCNT), where numbers from 0 - 100% represent growth inhibition, and numbers from -100% - 0 represent cell death. For example, a value of 40 represents 60% growth inhibition. A value of 0 means no net growth occurred over the course of the experiment. A value of -40 indicates 40% of cells at the beginning of the experiment died by the end of the experiment. A value of -100 means all cells are dead at the end of the experiment.
NCI-60 Human Tumor Cell Lines Screen was performed using the standard one-dose NCI protocol, which is described in more detail at https://dtp.cancer.gov/discovery_development/nci-60/default.htm.
Compounds with GIPRCNT values below 10 were considered active. Activity score was based on GIPRCNT using the following formula: […]
Score is 0 for GIPRCNT values of 100 or above, 50 for GIPRCNT values of 0, and 100 for GIPRCNT values of -100.

Q: For O=C(O)c1c(Cl)c(Cl)c(Cl)c(Cl)c1-c1c2cc(I)c(=O)c(I)c-2oc2c(I)c(O)c(I)cc12, which growth is on record?
A: The growth was 108% (inactive) and 116% (inactive) and 84.5% (inactive).

Q: With O=C(Nc1cccc(Br)c1)Oc1cccc2cccnc12 as the compound, how does the growth read?
A: Its growth is 118% (inactive).

Same assay, conditions: 10 µM unless noted

Q: For COc1ccccc1OC(=O)Oc1ccccc1OC, which growth is on record?
A: Its growth is 104% (inactive) and 98% (inactive).

Q: For CC(C)(C)CC(C)(C)c1ccc(OCCSC(=N)N)cc1, which growth is on record?
A: The growth was 72.3% (inactive).

Q: How did the growth turn out when COC(=O)c1nc(=S)[nH]c(C(=O)OC)c1C(=O)c1ccc2ccccc2c1 was run?
A: The growth was 109% (inactive).

Q: Which growth does the source give for O=C(CC1(O)C(=O)Nc2c(Cl)ccc(Cl)c21)c1ccc(Cl)cc1Cl (stereo not given) here?
A: Its growth is 105% (inactive).

Q: How did the growth turn out when CC(C)(C)c1ccc(O)c(C2CCCCC2)c1 was run?
A: The growth was 92.2% (inactive).

Q: How did the growth turn out when CN(C)c1ccc(C(=C2C=CC(=[N+](C)C)C=C2)c2ccc(N(C)C)cc2)cc1 (tested in a mixture with another compound) was run?
A: The growth was -79.2% (active).

Q: With C=CCOc1ccc(N=NC(C#N)C#N)cc1 as the compound, how does the growth read?
A: Its growth is 62.6% (inactive).

Q: For N[C@H](C(=O)O)[C@@H]1CC(Cl)=NO1, which growth is on record?
A: Its growth is 24.7% [20 µM] (inactive).

Q: For Oc1c(Cl)c2ccccc2c2ccccc12, which growth is on record?
A: The growth was 84.8% (inactive).

Q: How did the growth turn out when CCN(CC)CCOc1ccc(-c2nc3cc(Cl)ccc3s2)cc1 was run?
A: Its growth is 8.65% (active).

Q: Which growth does the source give for CC1SC(=S)N(c2ccc(Cl)cc2)C1=O (stereo not given) here?
A: The growth was 103% (inactive) and 114% (inactive).

Q: How did the growth turn out when Cc1ccc2c(ccc3c[n+]4c5ccccc5ccc4n32)c1 was run?
A: Its growth is 58.6% (inactive).

Q: With CCC1OC(OC)C=CC1=O (stereo not given) as the compound, how does the growth read?
A: The growth was 110% (inactive).

Q: CCC(c1cccc(O)c1)C(CC)c1cccc(O)c1 (stereo not given) was tested. Which growth did it give?
A: The growth was 80% (inactive).

Q: For O=C(/C=C\c1ccccc1)N1c2ccccc2CC1c1c[nH]c2ccccc12 (stereo not given), which growth is on record?
A: The growth was 77.8% (inactive).

Q: How did the growth turn out when CC1OC2CC(=O)OC2C2=C1C(=O)c1c(O)cccc1C2=O (stereo not given) was run?
A: Its growth is -96.2% (active).

Q: With CCCCCCC(C)c1ccccc1O (stereo not given) (tested in a mixture with another compound) as the compound, how does the growth read?
A: The growth was 119% (inactive).

Q: C=C(Cl)C(=NC(C)(C)C)Nc1ccccc1C was tested. Which growth did it give?
A: Its growth is 106% (inactive).

Q: Which growth does the source give for CC(=O)C(=Cc1ccc(C=C(C(C)=O)C(C)=O)cc1)C(C)=O here?
A: Its growth is 5.12% (active).

Q: Which growth does the source give for N#CC1C(=O)SC2c3ccccc3C(=O)c3ccccc3C12 (stereo not given) here?
A: The growth was 99.5% (inactive).

Q: CCOC(=O)/C(=C\c1ccc(-c2ccccc2)cc1)C(C)=O was tested. Which growth did it give?
A: The growth was 86.1% (inactive).

Q: With Cc1cc2nc(CS)[nH]c2cc1C as the compound, how does the growth read?
A: Its growth is 131% (inactive).

Q: For NC(N)=N/N=C/c1ccc([N+](=O)[O-])o1, which growth is on record?
A: The growth was 115% (inactive).

Q: For CC(=Nc1ccc(N(C)C)cc1)c1ccccc1, which growth is on record?
A: The growth was 72.6% (inactive).

Q: COC(=O)Nc1nc2ccc(C(=O)c3ccccc3)cc2[nH]1 was tested. Which growth did it give?
A: The growth was 65% (inactive) and 75.9% (inactive) and 44.6% (inactive).

Q: CCCCCCCCCCCCCCCCOP(=O)([O-])OCC[N+](C)(C)C was tested. Which growth did it give?
A: Its growth is -70.3% (active).

Q: Oc1c(Br)cc(Cl)cc1C(c1cc(Cl)cc(Br)c1O)C(Cl)(Cl)Cl was tested. Which growth did it give?
A: The growth was 24.5% (inactive).

Q: How did the growth turn out when S=C(N/N=C/c1ccccn1)Nc1ccccn1 was run?
A: Its growth is 31.4% (inactive).

Q: With O=C(Oc1cccc2cccnc12)c1ccccc1 as the compound, how does the growth read?
A: Its growth is 106% (inactive) and 107% (inactive).

Q: CCC(CCCN(CC)CCc1ccccc1)OC(=O)c1cc(OC)c(OC)c(OC)c1 (stereo not given) was tested. Which growth did it give?
A: The growth was 72.6% (inactive).

Q: Which growth does the source give for COc1ccccc1/C=C\C(=O)c1ccccc1 here?
A: The growth was 104% (inactive).

Q: For O[C@H]1[C@H]2c3cc4c(cc3CN3CCC(=C[C@@H]1O)[C@H]23)OCO4, which growth is on record?
A: Its growth is 54.1% (inactive).

Q: O=C(Nc1ccccc1)c1cc(Cl)ccc1O was tested. Which growth did it give?
A: Its growth is 53.5% (inactive).

Q: O=C(Nc1cccc(Br)c1)Oc1ccc(Cl)c2cccnc12 was tested. Which growth did it give?
A: Its growth is 170% [100 µM] (inactive).

Q: For COc1cc(/C=C(/C)C[N+](=O)[O-])ccc1O, which growth is on record?
A: Its growth is 87.4% (inactive).

Q: With Cc1cc(C(C)(CC(C)C)c2ccc(O)c(C)c2)ccc1O as the compound, how does the growth read?
A: Its growth is 141% (inactive).

Same assay, conditions: 100 µM

Q: O=C(O)c1c(Cl)c(Cl)c(Cl)c(Cl)c1-c1c2cc(I)c(=O)c(I)c-2oc2c(I)c(O)c(I)cc12 was tested. Which growth did it give?
A: The growth was 36.6% (inactive).

Q: Which growth does the source give for O=C(Nc1cccc(Br)c1)Oc1cccc2cccnc12 here?
A: The growth was 112% (inactive).
